# From PubChem BioAssay AID1053125 (Broad Institute, 2014)
# Results with a measured potency or affinity are listed apart. Activity calls are given as the source filed them.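 How the source made its calls: active means viability loss whose fitted half-maximal concentration is at most twice the top valid tested dose; inconclusive means flat curve with 30 to 70% loss, or poor fit; inactive means the rest.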
# Assay: viability loss in HepG2 liver cells – cell-based, ATP luminescence, cherry-pick, set 6, cytotoxicity control, dose response (AID 1053125);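 further: negative values mean loss of viability signal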
# Conditions: ATP luminescence (CellTiter-Glo), 72 h; series mostly up to 26 µM; activity change, negative = cytotoxicity: at the top concentration
row,Structure (SMILES),"activity change, negative = cytotoxicity"
1,COc1ccc(C2c3ccc(O)cc3Oc3ncn4nc(-c5ccccn5)nc4c32)cc1 (stereo not given),-1.07% (inactive)
2,Cc1cccn2c(=O)c3cc(C(N)=S)c(=N)n(CCCOC(C)C)c3nc12,-6.1% (inactive)
3,C=Cc1ccc(Cn2c(C)c(C(=O)NCc3cccc(C)c3)sc2=O)cc1,3.39% (inactive)
4,COC(=O)C1=CN(Cc2ccc(OC)c(OC)c2)C=C(C(=O)OC)C1c1cccc(F)c1,-1.56% (inactive)
5,Cc1cccn2c(=O)c3cc(C(=O)NCCN4CCOCC4)c(=N)n(CCc4ccccc4)c3nc12,1.54% (inactive)
6,Nn1c(SCC(=O)N2CCCC2)nnc1-c1cccs1,-0.141% (inactive)
7,CCN(CC)c1ccc2cc(C#N)c(=O)oc2c1,3.25% (inactive)
8,COc1cc(/C=C(\C#N)C(=O)NC(C)C)cc(Cl)c1O,-4.17% (inactive)
9,Cc1cccn2c(=O)c3cc(C(=O)NCc4ccc(F)cc4)c(=N)n(CCCN4CCOCC4)c3nc12,-7.84% (inactive)
10,COc1ccc(Cn2nnnc2C(CC(C)C)N2CCC(C(N)=O)CC2)cc1 (stereo not given),-8.56% (inactive)
11,CCN1C=C(C(=O)OC)C(c2cccc(OC)c2OC)C(C(=O)OC)=C1,3.47% (inactive)
12,COCCN1C=C(C(=O)OC)C(c2ccc(Cl)cc2)C(C(=O)OC)=C1,-14.3% (inactive)
13,CCOc1ccc2nc(NCCCNS(=O)(=O)c3ccc(C)cc3)c(C#N)cc2c1,-1.54% (inactive)
14,CC1CCN(S(=O)(=O)N2CCC(C(=O)NC3CCCC3)CC2)CC1,-3.91% (inactive)
15,Cc1c(C(=O)NCc2ccc(Cl)c(Cl)c2)sc(=O)n1Cc1cccc(F)c1,-9.25% (inactive)
